# From PubChem BioAssay AID1422 (Emory University Molecular Libraries Screening Center, 2008)
# Where “and” joins values, the source holds several entries; their conditions need not be identical. Identical values can stand only once. About 1,300 (0.5%) of roughly 260,000 compounds were called active.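 The calls were made as follows: active = percent inhibition above 40 after rounding to a whole number; inactive = the rest.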 The entries come from a sample that favours actives as a whole. A structure can be active in one record and inactive in another.
# Molecular target: Prostaglandin E2 receptor EP2 subtype (Homo sapiens) (UniProt P43116)
# Sequence (P43116 whole entry, looked up): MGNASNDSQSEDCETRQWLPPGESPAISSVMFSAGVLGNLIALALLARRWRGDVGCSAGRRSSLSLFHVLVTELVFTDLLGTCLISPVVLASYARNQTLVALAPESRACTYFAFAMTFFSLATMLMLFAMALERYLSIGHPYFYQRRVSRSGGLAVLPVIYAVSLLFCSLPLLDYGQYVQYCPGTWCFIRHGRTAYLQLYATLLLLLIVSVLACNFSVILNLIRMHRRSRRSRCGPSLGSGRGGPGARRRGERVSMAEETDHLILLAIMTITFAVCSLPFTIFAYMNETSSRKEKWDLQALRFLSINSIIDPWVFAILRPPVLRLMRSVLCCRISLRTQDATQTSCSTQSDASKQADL
# Test: blockers of PGE2-driven EP2 cAMP signalling – TR-FRET cAMP, C6 glioma cells, primary screen (AID 1422);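 also: rat C6 glioma host cells with rolipram phosphodiesterase inhibitor present; the protocol text gives 20 µM as final concentration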
# Settings: C6 glioma cells expressing human EP2, cAMP TR-FRET; at 25 µM; stronger effect = higher value; cells stimulated with saturating PGE2
row,Structure (SMILES),inhibition
1,CCN1CCN(C(=O)c2sc3ccccc3c2Cl)CC1,9.4% (inactive)
2,Cc1ccc2c(c1)C1CN(C)CCC1N2C(=S)Nc1ccc(Cl)cc1Cl (stereo not given),15.3% (inactive)
3,Cc1nn(CC(=O)Nc2cccc3ncccc23)c(=O)c2ccccc12,6.79% (inactive)
4,COc1ccc(-c2cc(C(F)(F)F)nc(SCC(=O)N3CCCCC3C)n2)cc1 (stereo not given),52.4% (active)
5,COc1cc(C2C(C(=O)c3ccc(C)o3)=C(O)C(=O)N2Cc2cccnc2)ccc1O (stereo not given),-0.43% (inactive)
6,Cc1ccc2nc(-c3ccc(SCC(=O)Nc4cc(C)on4)nc3)[nH]c2c1,64.2% (active) and 20.1% (inactive)
7,CCOc1ccc2[nH]c(=O)c(CN(Cc3ccc4c(c3)OCO4)C(=O)Nc3ccc(C)cc3)cc2c1,10.3% (inactive)
8,Cc1ccccc1C(=O)Nc1ccc(N2CCCCCC2)cc1,-0.3% (inactive)
9,Cc1cc2ccccc2n1CCNC(=O)COc1ccc2ccccc2c1,73.2% (active)
10,Cc1cccc2cc(CN(Cc3cccs3)Cc3nnnn3C3CCCCC3)c(=O)[nH]c12,2.93% (inactive)
11,COc1ccccc1NC(=O)c1sc(NC(=O)c2cccc(C)c2)c(C#N)c1C,11.9% (inactive)
12,COCC(=O)Nc1cc(C)on1,7.17% (inactive)
13,COc1ccc(N(CC(=O)N2CCN(c3ccc(F)cc3)CC2)S(C)(=O)=O)cc1,6.08% (inactive)
14,Cc1nnc2sc(-c3ccc(NC(=O)c4ccc(Br)o4)cc3)nn12,15% (inactive)
15,COc1cccc(/C=N/Nc2ncc(C(F)(F)F)cc2Cl)c1O,4.36% (inactive)
16,COc1ccc(Cc2nnc(NC(=O)Cc3ccc(Cl)cc3)s2)cc1OC,9.47% (inactive)
17,Cc1cc(C)cc(-c2nnc(SCC(=O)N3c4ccccc4CC3C)o2)c1 (stereo not given),15.9% (inactive)
18,CC1CCCCN1C(=O)CSc1nc(-c2ccccc2)cc(C(F)(F)F)n1 (stereo not given),12.9% (inactive)
19,COc1ccccc1NC(=S)N(Cc1cc2cccc(C)c2[nH]c1=O)CC1CCCO1 (stereo not given),15.9% (inactive)
20,CC(C)(C)C1=NN(CC(=O)NCCc2ccco2)C(=O)c2cc3ccccc3n2C1,11.5% (inactive)

row,Structure (SMILES),inhibition
1,Cc1ccc(C)c2[nH]c(=O)c(C(c3nnnn3Cc3ccc(F)cc3)N3CCc4ccccc4C3)cc12 (stereo not given),6.97% (inactive)
2,COc1ccccc1CC(=O)Nc1ccc([N+](=O)[O-])cc1OC,2.1% (inactive)
3,CCCc1[nH]nc2c1C(C1CC=CCC1)C(C#N)=C(N)O2 (stereo not given),3.84% (inactive)
4,COc1ccc(C2=NNC(c3cccnc3)=Nc3ccc(Br)cc32)cc1OC,6.87% (inactive)
5,COc1ccc2cc(C#N)c(SCC(=O)Nc3ccccc3Br)nc2c1,27% (inactive)
6,CCc1nnc(NC(=O)CSc2nnnn2-c2ccc(F)cc2)s1,7.48% (inactive)
7,CN(C)c1ncc(CN2CCC(O)(c3ccccc3F)CC2)cn1,5.6% (inactive)
8,Cc1ccc(-c2nc3ccccc3[nH]c2=O)cc1,12.3% (inactive)
9,COc1ccc(C(O)CN2CCC(O)(c3ccc4c(c3)OCO4)CC2)cc1 (stereo not given),6.32% (inactive)
10,Nc1nc(SCc2ccc([N+](=O)[O-])cc2)c2ncn(C3OC(CO)C(O)C3O)c2n1 (stereo not given),9.89% (inactive)
11,COC(=O)c1c(NC(=O)c2cccc(C)c2)sc(C(=O)Nc2cccc(OC)c2)c1C,7.04% (inactive)
12,O=C(c1ccc([N+](=O)[O-])cc1)[C@@H](Br)[C@@H](Br)c1ccnc2ccccc12,99.4% (active)
13,C/C(=N/Nc1nc(-c2ccccc2)c(CC(=O)O)s1)c1ccccc1,11.6% (inactive)
14,COc1ccc2nc(Nc3nc(-c4cc5ccccc5oc4=O)cs3)sc2c1,6.47% (inactive)
15,COc1ccc(NS(=O)(=O)c2ccc(NC(=O)C(C)(C(F)(F)F)C(F)(F)F)cc2)nn1,14.1% (inactive)
16,O=C(O)[C@@H]1CS[C@]2(CCCN(Cc3ccccc3)C2)N1,46.7% (active)
17,Cc1ccc(C)c(N2C(=O)c3cccc4c(N(C)C)ccc(c34)C2=O)c1,8.88% (inactive)
18,COc1ccc(NS(=O)(=O)c2ccc(NC(=S)NC(=O)/C=C/c3ccc(C)cc3)cc2)nn1,63.2% (active)
19,COc1ccccc1CSc1ncc(-c2ccc([N+](=O)[O-])cc2)[nH]1,85.8% (active)
20,CCOC(=O)c1cc(-c2ccc(Cl)s2)nc2c1c(C)nn2C,41.6% (active)

row,Structure (SMILES),inhibition
1,O=C(NCc1ccccc1)C(=O)c1c[nH]c2ccccc12,12.1% (inactive)
2,CC(NC(=O)C1CCN(c2nc3ccccc3n2C)CC1)c1ccccc1 (stereo not given),7.13% (inactive)
3,CN(C)c1ccc(C=C2C(=O)OC3(CCCC3)OC2=O)cc1,41.7% (active) and 7.71% (inactive)
4,CCCc1nc2ccccc2n1CC(O)COc1ccc(F)cc1 (stereo not given),10.9% (inactive)
5,Cc1cc(Cl)ccc1OCC(=O)Oc1c(Cl)c(Cl)c(Cl)c(Cl)c1Cl,50.2% (active)
6,Cc1c(NC(=O)c2cc(-c3ccc(Cl)s3)nc3ccccc23)c(=O)n(-c2ccccc2)n1C,13.1% (inactive)
7,C=COCCNC(=O)Cn1nc(C)n2c(cc3occc32)c1=O,7.9% (inactive)
8,O=[N+]([O-])c1cc([N+](=O)[O-])c2cccnc2c1O,7.12% (inactive)
9,COc1ccc2[nH]c(=O)c(CN(Cc3ccco3)S(=O)(=O)c3c(C)ccc4nsnc34)cc2c1,46.1% (active)
10,N#CSc1ccc(N2CCCCC2)cc1,6.1% (inactive)
11,CCCC(NC(=O)c1csc(C(C)=O)c1)c1ccc2c(c1)OCCO2 (stereo not given),9.91% (inactive)
12,CCOC(=O)N1CCN(C(=O)COc2ccc(Cl)cc2C)CC1,12.7% (inactive)
13,CCn1c(=O)n(CC)c2cc(CN(Cc3ccc(C)s3)CC(C)O)ccc21 (stereo not given),1.95% (inactive)
14,Clc1ccc(Nc2nc3nonc3n3nnnc23)cc1,91.1% (active)
15,CCN1/C(=C/c2ccc3ccc(C)cc3[n+]2CC)Sc2ccccc21,49.2% (active)
16,Cc1ccc(N(CC(=O)N2CCC(C(N)=O)CC2)S(C)(=O)=O)cc1C,15.2% (inactive)
17,CC1CCc2c(sc3ncn4c(SCC(=O)N5CCc6ccccc65)nnc4c23)C1 (stereo not given),16.8% (inactive)
18,COc1ccc(C2(NC(=O)c3noc(C)c3Cn3cccn3)CCCCC2)cc1,7.45% (inactive)
19,CC1Cc2cc(C(O)CN3CCCC3)ccc2N1C(=O)C(C)(C)C (stereo not given),6.03% (inactive)
20,CCc1cccc2cc3c(N)c(C(=O)Nc4cc(OC)ccc4OC)sc3nc12,5.34% (inactive)
